Broadly, the inhibition is the drop in the measured response relative to a control, in per cent.

This note sets out measurements from PubChem BioAssay AID652217 (Sanford-Burnham Center for Chemical Genomics, 2013).

The structures appear in SMILES notation. The whole screen tested about 1,800 compounds, of which about 240 (13%) were called active. The full list was thinned out, with actives kept by preference. Values without a mark were called inactive. Cut-off read from the data, not from the text of the source: active = inhibition above about 40%; inactive = the rest.

The target in this assay is NEDD8-conjugating enzyme Ubc12 (Homo sapiens) + NEDD8-activating enzyme E1 regulatory subunit (Homo sapiens) (UniProt P61081+Q13564). As to the kind of experiment: blockade of NEDD8 conjugation to cullin – biochemical, TR-FRET, single concentration, confirmation (AID 652217).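 Note: neddylation substrate is the cullin 1 ring ligase complex with SKP2.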 The following applies: TR-FRET cullin neddylation biochemical assay; at 25 µM; hits give high values. For orientation: Time-resolved FRET reads energy transfer from a long-lived donor to a nearby acceptor.
Chain of NEDD8-conjugating enzyme Ubc12 (Homo sapiens) + NEDD8-activating enzyme E1 regulatory subunit (Homo sapiens) (P61081 whole entry, looked up): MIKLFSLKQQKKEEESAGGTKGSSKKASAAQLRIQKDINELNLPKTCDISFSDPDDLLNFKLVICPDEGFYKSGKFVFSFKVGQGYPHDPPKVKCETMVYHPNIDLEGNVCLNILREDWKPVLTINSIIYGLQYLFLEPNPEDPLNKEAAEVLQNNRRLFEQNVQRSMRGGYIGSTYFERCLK
Chain of NEDD8-conjugating enzyme Ubc12 (Homo sapiens) + NEDD8-activating enzyme E1 regulatory subunit (Homo sapiens) (Q13564 whole entry, looked up): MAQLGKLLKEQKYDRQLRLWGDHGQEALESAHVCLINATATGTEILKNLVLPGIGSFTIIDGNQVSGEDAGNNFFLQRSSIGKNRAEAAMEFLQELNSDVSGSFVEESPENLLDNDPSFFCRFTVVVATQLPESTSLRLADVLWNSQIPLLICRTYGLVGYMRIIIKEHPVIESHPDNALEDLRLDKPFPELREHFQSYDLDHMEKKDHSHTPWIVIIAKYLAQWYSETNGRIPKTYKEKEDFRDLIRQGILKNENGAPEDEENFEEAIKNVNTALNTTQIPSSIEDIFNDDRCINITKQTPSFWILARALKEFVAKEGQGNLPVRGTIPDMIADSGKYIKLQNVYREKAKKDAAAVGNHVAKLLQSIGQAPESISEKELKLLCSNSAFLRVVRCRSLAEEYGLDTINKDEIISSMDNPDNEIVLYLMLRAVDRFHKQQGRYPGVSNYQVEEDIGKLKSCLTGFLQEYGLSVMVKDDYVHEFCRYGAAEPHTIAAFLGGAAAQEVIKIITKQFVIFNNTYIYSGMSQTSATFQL
Turning to `CC(=CCOc1ccc2ccc(=O)oc2c1)C1=CC(=O)C(C)(C)O1`, the inhibition was 44.2% (active). `CCN1c2nc3c(C)cccn3c(=O)c2CC2(C(=O)N(C)C(=O)N(C)C2=O)C1C` (centres undefined): the inhibition was 9.81%. For the molecule `CCCCC(=O)N/N=C/c1c(O)n(CCC2=CCCCC2)c(=O)[nH]c1=O`, the inhibition was 2.57%.

Regarding `CCC(C)n1c(O)c(/C=N/Nc2nc3c(c(=O)n(C)c(=O)n3C)n2C)c(=O)[nH]c1=S` (centres undefined), the inhibition was -31.5%.
